Screening data (PubChem BioAssay)
Rows were chosen to be rich in hits. Some 4.3% of all compounds tested hit in one or more screens of this group.
SW480 rerep: A quantitative high throughput screen for small molecules that induce DNA re-replication in SW480 colon adenocarcinoma cells; actives 1.8% (n = 340,000); SW480 DNA re-replication, Hoechst DNA content imaging, 48 h; Potency, µM (titrated, usually from 46.1 µM), without a hit: top-dose re-replication activation, hits mostly activators; also: potency is read from the fitted curve at half-maximal effect; % of control where 0% means no effect; nearly all actives have a fitted effect of over 55% in size
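Readout is total intensity of Hoechst-stained nuclei, excited at 405 nm and collected at 500-530 nm. Compound treatment lasted 48 hr at 37 C in 5% CO2 before staining.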
Giardia killer: Small Molecules that selectively kill Giardia lamblia: qHTS; Giardia lamblia trophozoite viability; activity change, % at 7.66 µM, hits read low; actives 0.15% (n = 340,000); in the data active = activity change below about -80%; inconclusive = between about -30% and that limit;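 also: parasites exposed to compound for two days anaerobically before the ATP read; % is scaled to controls: 0 for no effect and ±100 for the full control effect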
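Killing of trophozoites was scored by loss of ATP luminescence after a 48 hrs anaerobic exposure to compounds at 37 deg C, using 100 cells per well.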
uPA surface inh: qHTS for Inhibitors of Cell Surface uPA Generation. cell surface uPA generation assay, qHTS. Potency, µM (series often up to 38.3 µM), inactives show at the top dose activity change, negative = inhibition, hits mostly inhibitors. actives 0.31% (n = 330,000). AID 540303, 2011; active = well fitted inhibition curve with a large enough effect; inconclusive = small, poorly fitted or top-dose-only effect; inactive = no such curve, though single readings can be large or run the other way; tested in mouse RAW 264.7 cells; also: potency is read from the fitted curve at half-maximal effect; % is scaled to controls: 0 for no effect and ±100 for the full control effect; nearly all actives have a fitted effect of over 55% in size
MCF10A rerep: A quantitative high throughput screen for small molecules that induce DNA re-replication in MCF 10a normal breast cells | Potency, µM (top dose mostly 46.1 µM), for the others: at the top dose activity, positive = re-replication, actives largely listed as activators | MCF 10A DNA re-replication, Hoechst nuclear intensity, 48 h | actives 2.9% (n = 350,000) | AID 624296, 2012; also: potency is read from the fitted curve at half-maximal effect; % of control where 0% means no effect; nearly all actives have a fitted effect of over 50% in size
Numbers without * were called inactive; ? = inconclusive; / = no result shown; ! = not active in a repeat; [ ] = remark or other dose. Unless noted, calls follow the shape of the dose curve; as a rule, active = well fitted activation curve with a large enough effect; inconclusive = small, poorly fitted or top-dose-only effect; inactive = no such curve, though single readings can be large or run the other way.

SMILES | SW480 rerep | Giardia killer | uPA surface inh | MCF10A rerep
Nc1ccc2c(c1)C(=O)c1ccccc1-2 | ? | 16.0 | -0.9% | 1.3%
CCC(C)Sc1cccc(-c2nc3ccccn3c2NCc2ccccc2)c1 (stereo unspecified) | 1.4% | -7.8 | ? | 18.4µM*
O=C(Nc1ccccc1C(=O)NCCCN1CCOCC1)c1ccc(Cl)cc1 | 6.0% | -4.0 | 15.5% | -0.6%
COc1ccc(OC)c(CCNC(=O)Cn2nc(C)c3c(C)n(-c4ccccc4)nc3c2=O)c1 | 9.2% | -1.4 | -5.3% | 3.7%
CCCOC(=O)CSC1=C(C#N)C(c2ccccc2OCC)C(C#N)C(=O)N1 (stereo unspecified) | -2.9% | -4.7 | 1.7% | 2.7%
Cc1cccn2c(=O)c3cc(C(=O)NCCc4ccccc4)c(=N)n(Cc4ccco4)c3nc12 | 6.51µM* | -12.1 | -17.5% | 13µM*
COCCOC(=O)c1[nH]c2c(c1C)C(=O)CC(c1ccco1)C2 (stereo unspecified) | 1.03µM* | 6.5 | 1µM* | 8.2µM*
O=C1N=C(N2CCOCC2)S/C1=C\c1cccs1 | -8.0% | -20.1 | -9.9% | 0.7%
N/C(=N\OC(=O)c1ccccc1)C(Cc1ccccc1)C(=O)NOC(=O)c1ccccc1 (stereo unspecified) | ? | 3.3 | -8.6% | ?
CCn1nc(NC(C)=O)c2cc3cccc(C)c3nc21 | 122.6% | 5.4 | 4.3% | 2.6%
COC(=O)[C@]1(Cc2ccccc2)N[C@H](CN(C)C(C)=O)[C@@H]2C(=O)N(Cc3ccccc3)C(=O)[C@@H]21 | -74.9% | 3.2 | 10.7% | 28.4%
O=C(Nc1cccc(Cl)c1N1CCCC1)c1cc2ccccc2o1 | -6.6% | -13.0 | 9.0% | 20.6µM*
O=C(CN1C(=O)c2cccnc2Oc2ccc(Cl)cc21)NCCC1=CCCCC1 | 9.0% | -14.6 | 4.8% | 1.0%
Nc1c(Cl)c(Cl)nc(C(=O)OCC(=O)NCc2ccccc2)c1Cl | -4.4% | -16.0 | 7.9% | 0.5%
CN(C)c1cc(-c2ccccc2)nc(N)n1 | ? | 10.4 | 10µM* | ?
CCC(=O)OC1C(N(C)C)CC(C)O[C@H]1O[C@H]1[C@H](C)[C@@H](O[C@H]2CC(OC)[C@@H](O)C(C)O2)[C@H](C)C(=O)O[C@@H](CC)[C@](C)(O)[C@@H](O)[C@H](C)C(=O)[C@@H](C)C[C@]1(C)O (stereo partly specified) | 10.9% | / | / | 3.7%
Cc1cc(C2=NNC(=NC3CC3)SC2)c(C)n1Cc1ccco1 | / | -24.8 | -12.7% | 6.51µM*
Nc1c(N(CCCO)C(=O)CCCN2C(=O)c3cccc4cccc(c34)C2=O)c(=O)[nH]c(=O)n1Cc1ccccc1 | -2.4% | 1.4 | 5.0% | -2.1%
CCOC(=O)C(NC(=O)c1ccccc1Cl)(Nc1ccc(C)c(C)c1)C(F)(F)F (stereo unspecified) | 4.11µM* | 2.3 | 4.5% | -67.8%
CC(C)[C@H](NC(=O)c1ccc(Cl)cc1Cl)C(=O)OCc1nc2ccsc2c(=O)[nH]1 | -17.3% | -4.8 | -12.0% | 0.1%
CCC(SC1=N/C(=C/c2ccccc2)C(=O)N1c1ccccc1)C(=O)Nc1cc(C)on1 (stereo unspecified) | ? | 0.4 | 3.2% | 28.4%
Cc1ccc(NS(=O)(=O)c2cc(-c3n[nH]c(=O)c4ccccc34)ccc2C)cc1 | 23.1µM* | 7.6 | -10.9% | ?
CC(=O)c1ccc(NC(=O)C(C)O/N=C(\N)c2ccccc2)cc1 (stereo unspecified) | -3.5% | 2.1 | -1.3% | -0.1%
O=C(CC(=O)c1ccccc1)CC(O)(C=Cc1ccccc1)c1ccccc1 (stereo unspecified) | ? | 2.9 | -6.3% | ?
C#CCN(C[C@@H](CC(C)C)NC(=O)OC(C)(C)C)S(=O)(=O)c1ccc(Br)cc1F | 2.3% | 3.9 | -20.5% | 1.5%
SMILES | SW480 rerep | Giardia killer | uPA surface inh | MCF10A rerep
COc1cc(OC)c2c(-c3cccc(-c4ccc(O)cc4)c3)cc(=O)oc2c1 | ? | 14.0 | ? | ?
COc1ccc(OC)c(-c2csc(NC(=O)Cn3[nH]c(=O)c4ccccc4c3=O)n2)c1 | 8.2µM* | 43.3 | -6.3% | ?
CCOc1cccc2sc(N(CCN(C)C)C(=O)/C=C/c3cccs3)nc12 | ? | -16.6 | -7.1% | 8.2µM*
Cc1nc2ccccc2c2c(N)cccc12 | -4.6% | 14.8 | 3.3% | -4.1%
Cc1ccc(S(=O)(=O)Nc2cccc(-c3ccc4nncn4n3)c2)cc1 | 2.59µM* | -8.5 | -8.4% | 4.11µM*
O=C(Nc1ccncc1)c1cc(-c2cccc(Br)c2)nc2ccccc12 | 7.6% | 19.7 | 3.7% | 16.4µM*
Cc1ccccc1NS(=O)(=O)c1ccc(C(=O)NNC(=O)c2ccccc2O)cc1 | 14.6µM* | -19.4 | -25.8% | 4.9%
Cc1ccc(C)c(NC(=O)C2CCCN(S(=O)(=O)c3c(C)nn(C)c3C)C2)c1 (stereo unspecified) | -16.6% | 8.9 | 3.3% | 54.0%
Cc1cc(NC(=O)CCNS(=O)(=O)c2cc(Br)cnc2N)ccc1Br | 7.8% | -1.0 | 5.9% | -1.6%
Nc1ccc(Oc2ccc([N+](=O)[O-])cc2[N+](=O)[O-])cc1 | 9.2% | 1.6 | ? | 2.7%
O=c1[nH]c(-c2ccccc2)nc(-c2ccccc2)c1Cl | -6.4% | -2.8 | 3.3% | -7.2%
CCN(CC)c1ccc(NC(=O)c2ccccc2F)cc1 | 18.4µM* | -2.9 | -11.1% | ?
NC(=O)c1cccnc1Nc1ccccc1Cl | 4.6% | -9.9 | 0.9% | 17.8%
CC(C)Cn1c(O)c(/C=C2\C=NN=C2c2ccccc2)sc1=S | ? | -14.3 | 9.1% | 23.1µM*
CN(C)C(=S)N=c1ssc(=S)n1Cc1ccccc1 | 5.17µM* | -4.4 | -8.9% | ?
CN(C)c1ccc(/C=N\NC(=S)SCN2C(=O)C3CCC(C)(C2=O)C3(C)C)cc1 (stereo unspecified) | ? | 2.3 | -4.1% | 7.31µM*
O=C(NNS(=O)(=O)c1ccccc1[N+](=O)[O-])c1cccc(Cl)c1 | 0.517µM* | -6.2 | -11.0% | 0.8%
O=C(Nc1ccccc1N1CCN(C(=O)c2ccc(Cl)cc2)CC1)c1ccc([N+](=O)[O-])o1 | 16.4µM* | -89.3* | -18.0% | ?
COc1ccc(/C=N\NC(=O)c2ccccc2F)cc1COc1ccc(F)cc1 | 3.1% | -16.4 | -5.6% | 5.6%
Cc1ccc(S(=O)(=O)N2CCN(C(=O)c3ccc(N4CCC(C)CC4)c([N+](=O)[O-])c3)CC2)cc1 | -5.3% | 7.1 | 0.3% | 2.7%
Cc1ccc(-c2csc(/C(C#N)=C/Nc3ccc4c(c3)OCCO4)n2)cc1 | ? | 24.5 | 9.8% | 3.66µM*
Clc1ccc(/C=C/c2ncc3ccccn23)cc1 | 23.1µM* | 16.2 | 12.8% | 18.4µM*
COCCn1c(-c2cccs2)nc2nc3ccccc3nc21 | 7.31µM* | 1.6 | -10.8% | ?
COCCNc1oc(/C=C/c2ccccc2OC)nc1S(=O)(=O)c1ccccc1 | ? | 0.7 | 5.7% | 20.6µM*
CCN(CC)C1=N/C(=C\c2ccc(OC)cc2)C(=O)N1c1ccccc1 | 16.4µM* | 5.5 | -5.5% | 18.4µM*
SMILES | SW480 rerep | Giardia killer | uPA surface inh | MCF10A rerep
Cc1[nH]nc(-c2ccc(OCc3cnn(-c4ccccc4)c3)c(C)c2O)c1Oc1ccccc1 | ? | 10.3 | 2.0% | 16.4µM*
CC(=O)n1cc(N(C(=O)CCl)c2ccc(Cl)cc2)c2ccccc21 | 2.59µM* | 14.1 | ? | ?
Cc1ccc(C)c(CN2CCC(CNC(=O)Nc3ccc(F)c(Cl)c3)CC2)c1 | 18.4µM* | -7.9 | 3.7% | 25.9µM*
N#C/C(=C\c1cc([N+](=O)[O-])ccc1Cl)C(N)=O | 8.2µM* | 1.8 | -14.4% | 20.6µM*
Cc1cc2nn(-c3cccc4ccccc34)nc2cc1N | 17.4% | 1.5 | 5.7% | 20.6µM*
O=S(=O)(c1ccc2c(c1)OCCO2)N1CCN(CCc2ccccc2)CC1 | / | -13.6 | / | /
